Potency data for seven compounds are collected here from PubChem BioAssay (Tox21).

Several values for one entry are separate records, joined by “and”; a condition that tells them apart may be missing. Equal values may be shown once. Results filed as inconclusive are left out. Some structures have more than one record in an assay (separate samples or runs), and their calls can disagree. Activity calls are given as the source filed them. Unless noted, calls come from the whole dose curve.

Assay [1] can be described thus: Nuclear factor erythroid 2-related factor 2/antioxidant responsive element (Nrf2/ARE) small molecule agonists: qHTS cell viability counter screen in human keratinocytes (AID 1919968; active = well fitted curve in the direction sought with a large enough effect in the repeat runs; an effect the other way counts as inactive or inconclusive; note: nearly all actives have a fitted effect of over 55% in size; note: potency is the fitted concentration of half-maximal effect). The method in brief: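 KeratinoSens HaCaT cells, 1,500/well, preincubated 5 h, then exposed to compounds in DMSO for 23 h at 37 C/5% CO2. Viability read as CellTiter-Fluor fluorescence after 1 h, in the same wells as the ARE-luciferase read.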

Assay [2] in a line: Nuclear factor erythroid 2-related factor 2/antioxidant responsive element (Nrf2/ARE) small molecule agonists: luciferase reporter gene qHTS assay in human keratinocytes (AID 1919969). Note: nearly all actives have a fitted effect of over 35% in size. Note: potency is the fitted concentration of half-maximal effect.
Assay [3] addresses Gonadotropin-releasing hormone receptor (Homo sapiens) (UniProt P30968). Description: Human gonadotropin-releasing hormone receptor (GnRHR) small molecule agonists, calcium flux assay in GnRHR-HEK293 cells (AID 1920063). Note: nearly all actives have a fitted effect of over 35% in size. Note: potency is the fitted concentration of half-maximal effect. The method in brief:
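HEK293 cells stably expressing human GnRHR were dye-loaded for 1 h at 37 C. Compound was added in agonist mode and fluorescence (Ex/Em 480/540) recorded kinetically for 3 min. Fifteen concentrations, triplicates.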

Assay [4] deals with KiSS-1 receptor (Homo sapiens) (UniProt Q969F8). Description: Human kisspeptin (KISS1R) small molecule agonists, calcium flux assay in KISS1R-HEK293 cells (AID 1920064; active = well fitted curve in the direction sought with a large enough effect in the repeat runs; an effect the other way counts as inactive or inconclusive). Put shortly:
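HEK293 cells stably expressing human KISS1R were loaded with calcium dye for 1 h at 37 C, then given compound; fluorescence (Ex/Em 480/540) was read kinetically for 3 min. Fifteen concentrations, triplicate.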
On the technique in general: A change in cytosolic calcium serves as a functional read-out for many receptors and channels.

Assay [5] in a line: G protein-coupled receptor (GPCR) small molecule agonists, calcium flux assay: HEK293 wild type cell line counter screen (AID 1920065). Put shortly:
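Wild-type HEK293 cells plated 18 h, loaded with calcium dye 1 h at 37 C, then compounds added in agonist mode (ATP as positive control). Kinetic fluorescence Ex/Em 480/540 recorded 3 min at 1 sec intervals; 15 concentrations, triplicate.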

A short description of assay [6]: p53 small molecule agonists, cell-based qHTS assay with human liver microsomes: qHTS cell viability counter screen (AID 1963579). Note: nearly all actives have a fitted effect of over 45% in size. Note: potency is the fitted concentration of half-maximal effect. The method in brief:
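Tox21 library compounds, delivered from DMSO stocks, were tested on p53RE-bla cells together with 0.5 mg/mL human liver microsomes and 0.5 mg/mL NADPH (final) over 16 h at 37 C; CellTiter-Glo luminescence served as the cytotoxicity measure.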

Assay [7] in a line: p53 small molecule agonists, cell-based qHTS assay with rat liver microsomes: qHTS cell viability counter screen (AID 1963580). Note: nearly all actives have a fitted effect of over 45% in size. Note: potency is the fitted concentration of half-maximal effect. The method in brief:
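Intracellular ATP, by CellTiter-Glo luminescence, defines viability. HCT-116 p53RE-bla cells, 4,000 per well, were compound-treated in the presence of rat liver microsomes and NADPH for 16 h at 37 C.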

A short description of assay [8]: p53 small molecule agonists, cell-based qHTS assay: qHTS cell viability counter screen (AID 1963581). Note: nearly all actives have a fitted effect of over 45% in size. Note: potency is the fitted concentration of half-maximal effect. The method in brief: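 p53RE-bla HCT-116 cells, compounds added 5 h after plating and incubated 16 h at 37 C. Cytotoxicity measured in the same wells as intracellular ATP by CellTiter-Glo luminescence after 30 min at room temperature.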
The nature of assay [9]: p53 small molecule agonists, cell-based qHTS assay (AID 1963582; active = well fitted activation curve with a large enough effect in the signal ratio in the repeat runs, not every such curve was filed as active; the % refers to the signal ratio). Put shortly: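 p53RE-bla reporter cells, compounds added in DMSO after 5 h plating, incubated 16 h at 37 C. Beta-lactamase read via 2 h room-temperature LiveBLAzer B/G FRET substrate, fluorescence intensity.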
Assay [10] has as its target 5-hydroxytryptamine receptor 2A (Homo sapiens) (UniProt P28223). Description: 5-hydroxytryptamine receptor 2A (HTR2A) small molecule antagonists, cell-based qHTS assay (AID 1963586). Note: nearly all actives have a fitted effect of over 45% in size. The method in brief:
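Antagonist-mode intracellular calcium assay: DOI (4 nM) added after 5 min compound pre-incubation at room temperature to dye-loaded HTR2A-CHO cells. Fluorescence followed for 3 min, sampled every second.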

For assay [11] the target is unchanged. Description: 5-hydroxytryptamine receptor 2A (HTR2A) small molecule agonists, cell-based qHTS assay (AID 1963587). Note: nearly all actives have a fitted effect of over 30% in size. Note: potency is the fitted concentration of half-maximal effect. Put shortly: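 Kinetic calcium-flux fluorescence (2 min, 1 sec intervals) after compound addition in agonist mode. HTR2A-CHO cells were cultured 18 h, then dye-loaded 1 h at 37 C.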
A general note: In qHTS, concentration-response curves come from the screen itself.

Assay [12] has as its target Muscarinic acetylcholine receptor M1 (Homo sapiens) (UniProt P11229). The assay is described as follows: Cholinergic receptor muscarinic 1 (CHRM1) small molecule antagonists, cell-based qHTS assay (AID 1963588). Note: nearly all actives have a fitted effect of over 40% in size. Note: potency is the fitted concentration of half-maximal effect. Put shortly:
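CHRM1-CHO calcium-flux assay, antagonist mode. Cells were seeded 18 h, dye-loaded 1 h at 37 C and given compound for 5 min at RT, then acetylcholine was added at 50nM. FDSS fluorescence was read 3 min; 15 concentrations, three runs.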

The target is the same in assay [13]. The assay is described as follows: Cholinergic receptor muscarinic 1 (CHRM1) small molecule agonists, cell-based qHTS assay (AID 1963589). Note: nearly all actives have a fitted effect of over 35% in size. Put shortly:
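CHO cells stably expressing human CHRM1 were loaded with calcium dye for 1 h at 37 C, then compound was added in agonist mode. Intracellular calcium fluorescence was followed kinetically at 1 s intervals. Fifteen concentrations were tested in three independent runs.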

A short description of assay [14]: cAMP Responsive Elements (CRE) small molecule agonists, cell-based qHTS assay (AID 1963590). The method in brief: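 CRE-bla HEK 293T cells, 2,000/well in DMEM with 10% dialyzed FBS and 25 mM HEPES, pre-incubated 18 h at 37 C, then exposed to compound 3 h at 37 C. Beta-lactamase reporter read with LiveBLAzer B/G FRET substrate after 2 h at room temperature.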
Assay [15] in a line: cAMP Responsive Elements (CRE) small molecule antagonists, cell-based qHTS assay (AID 1963591; active = well fitted inhibition curve with a large enough effect in the signal ratio in the repeat runs, not every such curve was filed as active; the % refers to the signal ratio). The method in brief:
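CRE-bla HEK293T cells plated 18 h, then given compound plus NKH477 at 0.25 uM final for 3 h at 37C. Beta-lactamase reporter read with LiveBLAzer B/G FRET substrate after 2 h at room temperature.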

The target in assay [16] is Beta-2 adrenergic receptor (Homo sapiens) (UniProt P07550). Description: Adrenergic beta2 receptor (ADRB2) small molecule antagonists, cell-based qHTS assay (AID 1963592). Note: nearly all actives have a fitted effect of over 50% in size. Note: potency is the fitted concentration of half-maximal effect. The method in brief: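 Cells (CHO, stable ADRB2 overexpression) incubated 18-20hr at 37C; compounds added from DMSO; agonist mix (1nM isoproterenol, 100uM IBMX, 25uM Ro-20-1724) added; 0.5hr RT; d2-cAMP and anti-cAMP-cryptate added; 1hr RT; 665/615 nm read.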
Chain of Beta-2 adrenergic receptor (Homo sapiens) (P07550 whole entry, looked up): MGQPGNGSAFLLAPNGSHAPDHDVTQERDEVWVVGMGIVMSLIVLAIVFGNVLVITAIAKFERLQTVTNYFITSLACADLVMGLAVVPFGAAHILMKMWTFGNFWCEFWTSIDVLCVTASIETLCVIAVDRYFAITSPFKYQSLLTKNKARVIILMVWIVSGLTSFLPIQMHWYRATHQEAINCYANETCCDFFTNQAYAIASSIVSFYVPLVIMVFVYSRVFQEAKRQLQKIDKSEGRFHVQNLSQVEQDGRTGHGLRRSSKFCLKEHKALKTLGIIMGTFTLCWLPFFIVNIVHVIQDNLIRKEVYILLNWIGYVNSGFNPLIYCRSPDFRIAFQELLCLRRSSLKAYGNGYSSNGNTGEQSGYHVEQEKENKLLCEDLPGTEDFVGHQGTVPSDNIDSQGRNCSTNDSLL

Assay [17] has the same target. The assay is described as follows: Adrenergic beta2 receptor (ADRB2) small molecule agonists, cell-based qHTS assay (AID 1963593).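 Note: CHO cells stably overexpressing human ADRB2.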 Put shortly: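 CHO cells stably over-expressing ADRB2 were plated overnight at 37C, then dosed with compounds plus a stimulation mix containing 100uM IBMX and 25uM Ro-20-1724 for 0.5hr at room temperature. cAMP was measured by HTRF competition, 1hr.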

For assay [18], the target named is D(2) dopamine receptor (Homo sapiens) (UniProt P14416). Description: Dopamine D2 receptor (DRD2) small molecule agonists, cell-based qHTS assay (AID 1963594). Note: nearly all actives have a fitted effect of over 35% in size. The method in brief: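 cAMP accumulation in DRD2-HEK293 cells measured by HTRF after 1 h detection; compounds added 10 min before NKH477 (200nM […]) forskolin-analogue stimulation, 30 min at room temperature, with Ro20-1724 present at 0.1 mM final.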
Chain of D(2) dopamine receptor (Homo sapiens) (P14416 whole entry, looked up): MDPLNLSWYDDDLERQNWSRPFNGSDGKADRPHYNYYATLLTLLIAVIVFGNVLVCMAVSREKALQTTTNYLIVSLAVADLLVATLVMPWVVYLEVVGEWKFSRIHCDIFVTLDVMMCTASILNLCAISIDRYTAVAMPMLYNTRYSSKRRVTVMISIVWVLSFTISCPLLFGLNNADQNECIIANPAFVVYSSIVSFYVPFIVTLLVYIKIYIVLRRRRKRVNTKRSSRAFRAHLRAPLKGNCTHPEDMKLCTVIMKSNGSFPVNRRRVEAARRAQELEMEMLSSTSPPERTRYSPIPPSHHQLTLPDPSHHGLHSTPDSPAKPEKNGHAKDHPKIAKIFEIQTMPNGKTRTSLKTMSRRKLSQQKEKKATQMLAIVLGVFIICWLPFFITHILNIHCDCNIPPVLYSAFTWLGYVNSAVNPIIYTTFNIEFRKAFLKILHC

For assay [19] the target is unchanged. Description: Dopamine D2 receptor (DRD2) small molecule antagonists, cell-based qHTS assay (AID 1963595; active = well fitted inhibition curve with a large enough effect in the signal ratio in the repeat runs, with a control signal flat; the % refers to the signal ratio; note: potency is the fitted concentration of half-maximal effect). The method in brief:
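HEK293 cells stably expressing DRD2 were preincubated with 0.1 mM Ro20-1724, then with compound for 10 min at room temperature. Cells were stimulated with 200 nM NKH477 plus 12 nM quinpirole for 30 min, and cAMP was read by HTRF.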

A short description of assay [20]: p53 small molecule agonists, cell-based qHTS assay with rat liver microsomes (AID 1963578). The method in brief:
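Each plate received p53RE-bla cells, then compound, then rat liver microsomes and NADPH (both 0.5 mg/mL final). Plates were held 16 h at 37 C, and beta-lactamase activity was detected with LiveBLAzer over 2 h.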

Chain of Muscarinic acetylcholine receptor M1 (Homo sapiens) (P11229 whole entry, looked up): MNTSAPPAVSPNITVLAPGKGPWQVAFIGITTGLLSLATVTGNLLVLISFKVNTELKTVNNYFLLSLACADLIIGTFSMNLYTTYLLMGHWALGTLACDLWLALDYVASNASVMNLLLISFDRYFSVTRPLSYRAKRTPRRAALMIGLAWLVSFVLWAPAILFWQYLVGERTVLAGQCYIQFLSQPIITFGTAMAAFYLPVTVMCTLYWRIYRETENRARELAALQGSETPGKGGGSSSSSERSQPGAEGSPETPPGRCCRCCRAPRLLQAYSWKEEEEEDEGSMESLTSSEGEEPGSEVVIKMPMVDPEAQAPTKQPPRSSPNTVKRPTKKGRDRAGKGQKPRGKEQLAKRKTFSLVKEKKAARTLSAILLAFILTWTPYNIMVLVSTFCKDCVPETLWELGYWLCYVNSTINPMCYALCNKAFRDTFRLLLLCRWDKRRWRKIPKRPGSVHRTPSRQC
Chain of KiSS-1 receptor (Homo sapiens) (Q969F8 whole entry, looked up): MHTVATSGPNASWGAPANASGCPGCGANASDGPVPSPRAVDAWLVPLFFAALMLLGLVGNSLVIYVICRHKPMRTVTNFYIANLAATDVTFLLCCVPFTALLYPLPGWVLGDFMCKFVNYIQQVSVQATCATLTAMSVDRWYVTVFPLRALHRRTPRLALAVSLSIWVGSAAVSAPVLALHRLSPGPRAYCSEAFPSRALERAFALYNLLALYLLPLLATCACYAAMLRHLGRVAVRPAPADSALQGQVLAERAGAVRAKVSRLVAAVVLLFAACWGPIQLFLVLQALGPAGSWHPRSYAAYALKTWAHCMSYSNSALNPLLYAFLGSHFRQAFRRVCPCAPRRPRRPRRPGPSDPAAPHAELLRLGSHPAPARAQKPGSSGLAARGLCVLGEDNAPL
Chain of 5-hydroxytryptamine receptor 2A (Homo sapiens) (P28223 whole entry, looked up): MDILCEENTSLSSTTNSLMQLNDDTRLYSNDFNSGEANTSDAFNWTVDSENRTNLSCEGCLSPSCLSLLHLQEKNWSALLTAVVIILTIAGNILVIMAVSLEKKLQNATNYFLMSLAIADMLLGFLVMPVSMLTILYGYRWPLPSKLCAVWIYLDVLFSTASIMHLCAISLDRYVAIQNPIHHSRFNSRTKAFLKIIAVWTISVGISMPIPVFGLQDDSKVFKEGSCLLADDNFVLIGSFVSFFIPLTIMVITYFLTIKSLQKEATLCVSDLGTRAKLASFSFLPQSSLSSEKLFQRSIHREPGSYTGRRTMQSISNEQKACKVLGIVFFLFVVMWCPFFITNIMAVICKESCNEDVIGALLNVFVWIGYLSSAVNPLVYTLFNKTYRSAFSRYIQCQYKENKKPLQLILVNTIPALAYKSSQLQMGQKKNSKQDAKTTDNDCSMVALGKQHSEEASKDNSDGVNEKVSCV
Chain of Gonadotropin-releasing hormone receptor (Homo sapiens) (P30968 whole entry, looked up): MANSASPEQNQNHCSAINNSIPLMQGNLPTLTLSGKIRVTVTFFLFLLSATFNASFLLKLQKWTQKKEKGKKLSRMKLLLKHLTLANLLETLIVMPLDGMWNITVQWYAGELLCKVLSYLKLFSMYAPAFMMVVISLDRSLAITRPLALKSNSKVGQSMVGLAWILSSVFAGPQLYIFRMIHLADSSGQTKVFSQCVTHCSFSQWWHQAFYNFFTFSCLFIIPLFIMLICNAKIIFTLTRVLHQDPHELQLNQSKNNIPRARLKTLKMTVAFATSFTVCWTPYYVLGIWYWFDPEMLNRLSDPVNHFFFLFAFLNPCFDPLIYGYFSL

On to `C1=Cc2cccc3cccc1c23`, for which the Potency entry in [1], in [3], in assay [4], in assay [5], in [6] and in assay [7] was “inactive” in each case. Also, the Potency result in assay [8], in assay [9], in [10], in assay [11], in [12] and in assay [13] was “inactive” in each case. Besides, the Potency entry in [14], in assay [15], in assay [16], in assay [17], in [18] and in [19] was “inactive” throughout. In addition, in [2], the Potency is 23.9 µM (active) and inactive.

For the compound `CCCCCCCCCCCC[N+](C)(C)CCOc1ccccc1`, the Potency is 27.3 µM (active) in assay [1]; 38.9 µM (active) and 16.9 µM (active) in assay [3]; 45.8 µM (active) and inactive in assay [6]; 45.8 µM (active) and inactive in assay [7]; 45.8 µM (active) and inactive in [8]; 43.7 µM (active) in [11]. Besides, the Potency is 748 nM (active) and inactive in [12]; 48.6 µM (active) in assay [19]. Moreover, the Potency entry in [2], in assay [4], in assay [5], in assay [20], in assay [9] and in [13] was “inactive” each time. For the same compound, the Potency entry in assay [15], in assay [16] and in assay [18] was “inactive” throughout.

Regarding `COP(=O)(NC(C)=O)SC` (stereo unspecified), the Potency result in [1], in [2], in assay [3], in [4], in assay [5] and in assay [20] was “inactive” each time. Further, the Potency entry in [6], in [7], in [8], in assay [9], in assay [10] and in [11] was “inactive” throughout. For the same compound, the Potency entry in [12], in [13], in assay [14], in assay [15], in assay [16] and in assay [17] was “inactive” in each case. Moreover, the Potency result in assay [18] and in assay [19] was “inactive” in each case.

Regarding `Cc1ccc2c(c1N)C(=O)c1ccccc1C2=O`, the Potency result in assay [1], in assay [3], in assay [4], in assay [5], in assay [20] and in assay [6] was “inactive” each time. Also, the Potency result in assay [7], in [8], in assay [9], in assay [10], in assay [11] and in assay [12] was “inactive” throughout. The Potency entry in assay [13], in assay [15], in assay [16], in assay [17], in [18] and in [19] was “inactive” in each case. In addition, the Potency in [2] is 60.4 µM (active) and 1.93 µM (active).

In the case of `CC(Cl)CCl` (stereo unspecified), the Potency result in assay [1], in [2], in assay [3], in [4], in assay [5] and in [20] was “inactive” throughout. The Potency result in assay [6], in assay [8], in assay [9], in [10], in [11] and in assay [12] was “inactive” throughout. Besides, the Potency result in assay [13], in assay [14], in assay [15], in [16] and in assay [18] was “inactive” each time.

`Oc1cc(Cl)ccc1Oc1ccc(Cl)cc1Cl`: the Potency was 22.2 µM (active) and 29.8 µM (active) in [1]; 16.6 µM (active) and inactive in [6]; 37.2 µM (active) and inactive in assay [7]; 26.3 µM (active) in assay [8]; 35.5 µM (active) in assay [11]; 52.6 µM (active) in [16]. The Potency in [19] was 55.8 µM (active). Further, the Potency result in [2], in [3], in assay [4], in assay [5], in [20] and in assay [9] was “inactive” throughout. Further, the Potency entry in [10], in assay [12], in assay [13] and in [18] was “inactive” throughout.

For `CCCCON=O`, the Potency entry in [1], in assay [2], in [3], in assay [4], in assay [5] and in assay [20] was “inactive” each time. In addition, the Potency entry in [6], in assay [8], in [9], in assay [10], in assay [11] and in [13] was “inactive” throughout. In addition, the Potency entry in assay [14], in [15], in assay [16], in assay [18] and in assay [19] was “inactive” each time.
